# Assay outcomes (PubChem BioAssay)
# POLB inh: blocks human DNA polymerase beta activity. P06746. Pol beta primer extension/strand displacement, fluorescence kinetic. Potency, µM (series often up to 114 µM), inactives show at the top dose activity change, negative = inhibition, usual class: inhibitors. 340,000 compounds, 1.3% hits. AID 485314; note: potency is the fitted concentration of half-maximal effect; % is set by controls: 0 for no effect and ±100 for the full control effect
#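 Values derive from four-parameter Hill fits of normalized kinetic data: reads at 0 and 10 min following addition of 50 nM substrate to 10 nM Pol beta preincubated 15 min with compound.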
# PI4K2A inh: inhibitors of human PI4K2A; Q9BTU6; purified PI4K2A, ADP-Glo luminescence, 1 h; hits give low values; activity change, negative = inhibition, % at 76.9 µM; 420,000 compounds, 0.13% hits; AID 1346378; in the data active = activity change below about -50%; inconclusive = mostly about -30% to -49%;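 note: -100% = wells without enzyme as full effect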
#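 PI4K2A activity was measured by ADP-Glo luminescence: enzyme (4 ug/mL stock) and phosphatidylinositol (1.2 mM stock) in Tris pH 7.5/MgCl2/EGTA/Triton X-100 buffer were reacted with ATP (300 microM stock) for one hour at ambient temperature.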
# Pol eta inh-1: blocks human DNA polymerase eta activity | 390,000 compounds, 1.2% hits | Potency, µM (highest dose often 114 µM), for the others: at the top dose activity change, negative = inhibition, hits mostly inhibitors | recombinant Pol eta, fluorescent DNA replication assay | Q9Y253 | AID 588591; note: potency is the fitted concentration of half-maximal effect; % is set by controls: 0 for no effect and ±100 for the full control effect
#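 Fluorescent replication assay: 50 nM final substrate added after a 15 min room-temperature compound preincubation with 10 nM enzyme. Signal taken at 0 min and again at 10 min.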
# Pol kappa inh-1: DNA polymerase kappa (human) inhibition | Q9UBT6 | 400,000 compounds, 0.53% hits | Potency, µM (top dose mostly 107 µM), without a hit: top-dose activity, negative = inhibition, actives largely listed as inhibitors | purified Pol kappa, fluorescent DNA synthesis assay, 10 min; note: potency is the fitted concentration of half-maximal effect; % is set by controls: 0 for no effect and ±100 for the full control effect
# Target sequence (Q9UBT6 whole entry, looked up): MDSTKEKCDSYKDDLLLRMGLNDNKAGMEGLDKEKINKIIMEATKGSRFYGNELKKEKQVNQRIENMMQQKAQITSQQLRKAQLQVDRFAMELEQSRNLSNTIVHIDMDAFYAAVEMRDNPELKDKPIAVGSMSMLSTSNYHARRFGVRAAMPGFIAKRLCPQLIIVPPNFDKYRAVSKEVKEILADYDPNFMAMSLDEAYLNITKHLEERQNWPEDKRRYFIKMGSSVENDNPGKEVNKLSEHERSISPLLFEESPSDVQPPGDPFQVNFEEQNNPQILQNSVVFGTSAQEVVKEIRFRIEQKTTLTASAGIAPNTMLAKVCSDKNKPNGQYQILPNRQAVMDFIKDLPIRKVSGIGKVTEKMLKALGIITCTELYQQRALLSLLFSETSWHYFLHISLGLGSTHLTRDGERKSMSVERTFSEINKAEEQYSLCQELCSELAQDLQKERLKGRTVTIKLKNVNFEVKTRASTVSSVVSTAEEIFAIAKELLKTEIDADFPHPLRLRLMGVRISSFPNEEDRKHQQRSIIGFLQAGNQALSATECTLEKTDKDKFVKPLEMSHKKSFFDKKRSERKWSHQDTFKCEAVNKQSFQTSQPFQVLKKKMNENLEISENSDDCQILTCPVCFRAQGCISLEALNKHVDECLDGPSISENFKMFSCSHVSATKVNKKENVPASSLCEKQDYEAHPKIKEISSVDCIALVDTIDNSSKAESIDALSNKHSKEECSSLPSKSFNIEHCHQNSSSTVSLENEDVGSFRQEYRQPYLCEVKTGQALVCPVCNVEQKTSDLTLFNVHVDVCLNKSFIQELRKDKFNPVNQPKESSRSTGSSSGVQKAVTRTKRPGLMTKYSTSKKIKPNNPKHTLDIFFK
#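 Kinetic fluorescence screen: compound preincubated 15 min RT with 10 nM enzyme; 50 nM substrate (final) initiates; reads at 0/10 min.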
# PI5P4K alpha inh: blocks human PI5P4K alpha kinase activity; PI5P4Kalpha enzyme, ADP-Glo luminescence, 60 min; hits give low values; P48426; max response, %; 330,000 compounds, 1.2% hits; AID 652105; active = max response of -50% or lower; inconclusive = between -30% and -50%; inactive = -30% or higher; note: value at the top dose of about 77 µM; % is set by controls: 0 for no effect and ±100 for the full control effect
#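 Reactions run in 0.038 M HEPES pH 7.4, 0.28 mM EGTA, 0.1% CHAPS and 5% DMSO, with PI5P4Kalpha, substrate, compound and 5 microM ATP final, one hour at room temperature. Readout is ADP-Glo luminescence.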
# POLI inh: inhibitors of human DNA polymerase iota | 390,000 compounds, 1% hits | AID 588590 | Potency, µM (titrated, usually from 115 µM), for inactives: at the highest dose activity, negative = inhibition, hits mostly inhibitors | Pol iota fluorescent replication assay, 10 min | Q9UNA4; note: potency is the fitted concentration of half-maximal effect
#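 Fluorescent replication assay read twice, at 0 min and 10 min after adding 50 nM (final) substrate. Enzyme (10 nM) and compounds were first incubated 15 min at room temperature; enzyme-free buffer wells were negative controls.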
# TbPGK inh: TbPGK inhibition, hit validation; Potency, µM (top dose mostly 57.5 µM), for the others: at the highest dose activity change, negative = inhibition, hits mostly inhibitors; TbPGK coupled GAPDH assay, Kinase-Glo luminescence; AID 686980; 500 compounds, 79% hits; shares compounds with Pol kappa inh-1; note: potency is the fitted concentration of half-maximal effect; % is set by controls: 0 for no effect and ±100 for the full control effect; nearly all actives have a fitted effect of over 65% in size
# POLI cherry-pick: Human Pol iota inhibitor confirmatory assay; Potency, µM, most hits filed as inhibitors; Pol iota primer extension, TAMRA/BHQ fluorescence; shares compounds with Pol kappa inh-1; AID 720496; 1,500 compounds, 77% hits; note: potency is the fitted concentration of half-maximal effect
# Pol kappa inh-2: Pol kappa (human) inhibition, cherry-pick confirmation; shares compounds with Pol eta inh-1; purified Pol-kappa, fluorescent strand-displacement substrate; 920 compounds, 76% hits; Potency, µM, hits mostly inhibitors; AID 720501; note: potency is the fitted concentration of half-maximal effect
# Pol eta inh-2: Pol eta (human) inhibition, cherry-pick confirmation. Pol eta primer extension, TAMRA/BHQ fluorescence, 10 min. Potency, µM, actives largely listed as inhibitors. 2,600 compounds, 64% hits. shares compounds with Pol eta inh-1. AID 720502; note: potency is the fitted concentration of half-maximal effect
# ADP-Glo interf: ADP-Glo luciferase interference, PI5P4K counter-screen; Potency, µM (series often up to 76.9 µM), for inactives: top-dose activity change, negative = inhibition, usual class: inhibitors; ADP-Glo detection counter-screen, luciferase luminescence, no enzyme; shares compounds with PI5P4K alpha inh; 1,100 tested, under 10 active
# Starred values were filed as active, the others as inactive; ? = inconclusive; · = no result shown; [ ] = remark or other dose. Hits are enriched below; roughly 2.8% of the tested compounds scored in any of these assays. Unless noted, calls come from the whole dose curve; as a rule, active = well fitted curve in the direction sought with a large enough effect; inconclusive = small, poorly fitted or top-dose-only effect, or another doubt; inactive = no such curve, though single readings can be large; an effect the other way counts as inactive or inconclusive.
SMILES,POLB inh,PI4K2A inh,Pol eta inh-1,Pol kappa inh-1,PI5P4K alpha inh,POLI inh,POLI cherry-pick,Pol eta inh-2,ADP-Glo interf,others
CC(C)CCNC(=O)CSc1nc2c(c(=O)[nH]1)CCC2,·,-1.3,·,·,·,·,·,·,·,
COCCNc1nc(NCCOc2ccccc2)c2sc(-c3ccccc3)cc2n1,·,-3.1,·,·,·,·,·,·,-1.3%,
O=C(c1ccc(=O)oc1)N1CCCc2ccccc21,-100.9%,-24.2,3.55µM*,20µM*,-57.2*,12.6µM*,42.3*,30.1*,-0.5%,
Cc1ccccc1N(C(=O)c1csnn1)C(C(=O)NC1CCCCC1)c1ccncc1 (stereo not drawn),0.2%,-0.4,-4.7%,-15.1%,1.2,84.3%,·,·,·,
O=C(N/N=C/c1cc(Cl)cc([N+](=O)[O-])c1O)c1ccccc1NS(=O)(=O)c1cccs1,-4.5%,0.6,?,-9.1%,-22.3,?,·,?,·,
COc1ccc(Cl)cc1S(=O)(=O)NCCCn1ccnc1,2.1%,-6.4,9.2%,?,-23.4,?,·,·,-1.5%,
CCCCn1c(=O)c2c(O)cc(=O)oc2c2ccccc21,?,-5.8,?,-4.9%,1.3,8.3%,·,·,·,
O=C(Nc1ccc(S(=O)(=O)Nc2nccs2)cc1)c1nn(-c2ccc(F)cc2)ccc1=O,?,-23.2,20µM*,89.1µM*,-70.1*,35.5µM*,67*,42.6*,-1.0%,
CCCN(C(=O)c1cccc(-n2cccc2)c1)c1c(N)n(Cc2ccccc2)c(=O)[nH]c1=O,·,-16.5,11.2µM*,28.2µM*,-88.2*,10µM*,29.9*,42.6*,-8.2%,
O=C(COc1ccccc1Cl)NCC1(N2CCOCC2)CCCCC1,-15.7%,-10.9,-8.8%,-21.8%,·,-15.1%,·,·,·,
O=C(Nc1ccc(O)c2c(=O)cc(-c3ccccc3Cl)oc12)c1ccc(Cl)c(Cl)c1,-13.3%,0.2,-0.2%,16.6%,0.0,?,·,·,-5.7%,
O=C(O)c1ccc(N/N=C/C=C/c2ccc([N+](=O)[O-])o2)cc1,3.16µM*,-17.4,22.4µM*,79.4µM*,?,8.91µM*,37.7*,26.9*,·,TbPGK inh=16.3µM*
CCCCN(C(=O)c1cccc(-n2cccc2)c1)c1c(N)n(CCC)c(=O)[nH]c1=O,·,-0.2,15.8µM*,?,-60.9*,14.1µM*,29.9*,37.9*,1.9%,
CCOC(=O)C1CCCN(C(=O)c2cc(-c3ccco3)nc3ccccc23)C1 (stereo not drawn),·,?,3.16µM*,22.4µM*,-84.5*,3.55µM*,18.9*,19*,-6.6%,TbPGK inh=10.3µM*;Pol kappa inh-2=9.47*
S=c1[nH]nc(-c2cc(-c3ccccc3)n[nH]2)n1/N=C/C=C/c1ccco1,22.4µM*,-13.1,22.4µM*,50.1µM*,-96.0*,14.1µM*,?,30.1*,·,Pol kappa inh-2=23.8*
COc1ccc(Br)cc1C(=O)Nc1cccc(NC(=O)c2ccco2)c1,3.7%,-6.5,-3.1%,-9.2%,7.9,7.2%,·,·,-8.0%,
C=C1NN(CC2CC2)C(=O)N1c1ccc(OCc2ccccc2)cc1,·,·,·,-4.3%,·,5.5%,·,·,·,
COc1ccccc1CNc1nc(NC(C)C)nc2cc(-c3ccccc3)sc12,·,5.1,·,·,·,·,·,·,-9.2%,
CC(C)C[C@H](NC(=O)CNC(=O)[C@H](Cc1ccc(O)cc1)NC(=O)[C@H](CO)NC(=O)[C@H](Cc1c[nH]c2ccccc12)NC(=O)[C@H](Cc1cnc[nH]1)NC(=O)[C@@H]1CCC(=O)N1)C(=O)N[C@@H](CCCN=C(N)N)C(=O)N1CCC[C@H]1C(=O)NCC(N)=O (stereo in doubt),·,-2.3,·,·,·,·,·,·,·,
CCC(C)Oc1cc(-c2ccnc(Nc3cccc(Cl)c3)n2)ccn1 (stereo not drawn),-4.3%,1.1,-14.7%,-16.4%,15.1,-6.0%,·,·,·,
CCn1c(SCc2nc3sc(C(=O)O)c(C)c3c(=O)[nH]2)nc2ccccc21,8.91µM*,-5.7,0.708µM*,3.55µM*,-63.7*,2.82µM*,9.47*,2.69*,1.0%,TbPGK inh=?
CCN(CC)C(=O)CC(c1cc(OC)c(OC)c(OC)c1)c1c(OC)cc(OC)c2c(-c3ccccc3)cc(=O)oc12 (stereo not drawn),39.8µM*,-5.3,39.8µM*,79.4µM*,-56.0*,70.8µM*,23.8*,60.1*,2.7%,
COc1cccc(C(=O)OCC(=O)Nc2sc3c(c2C(N)=O)CCC3)c1O,·,-16.9,22.4µM*,79.4µM*,-51.5*,20µM*,42.3*,30.1*,3.5%,Pol kappa inh-2=26.7*
Cc1ccc(-c2csc3ncnc(NCCC(=O)O)c23)cc1C,-0.6%,-0.8,-8.1%,-1.6%,·,16.5%,·,·,-2.3%,
CC(C)(C)C1CCc2c(sc(NC(=O)CCC(=O)O)c2C(=O)Nc2ccccc2C(F)(F)F)C1 (stereo not drawn),?,-3.7,?,-24.8%,·,?,?,·,·,
SMILES,POLB inh,PI4K2A inh,Pol eta inh-1,Pol kappa inh-1,PI5P4K alpha inh,POLI inh,POLI cherry-pick,Pol eta inh-2,ADP-Glo interf,others
C=CCNC(=O)COC(=O)c1c2c(nc3ccccc13)CCC2,22.4µM*,-14.7,35.5µM*,89.1µM*,-75.5*,22.4µM*,?,53.6*,-4.4%,
Cc1ccc(CNC(=O)CSc2ncccn2)cc1,-16.1%,-3.2,-99.2%,?,?,?,·,·,3.4%,
CCOC(=O)/C(C#N)=C/c1cccn1-c1ccc(Cl)cc1,-7.0%,4.8,-19.9%,2.5%,-0.8,83.7%,·,·,·,
CCN(CC)C(=O)COC(=O)c1cc(-c2ccco2)nc2ccccc12,28.2µM*,-14.0,39.8µM*,79.4µM*,-68.5*,14.1µM*,47.4*,67.5*,-0.7%,
O=C1CC(c2ccco2)CC(O)=C1C=Nc1cc(Cl)ccc1Cl (stereo not drawn),39.8µM*,-2.7,?,?,?,22.4µM*,67*,60.1*,·,Pol kappa inh-2=75.2*
Fc1ccc(Nc2nc(NCc3ccco3)c3ccccc3n2)cc1,-17.7%,2.2,-7.8%,-9.8%,·,-18.4%,·,·,-1.9%,
CCOC(=O)N1CCC(Nc2ccc(Cl)cc2N)CC1,·,-1.4,·,·,·,·,·,·,·,
